# SMN2 splice enh: enhancers of SMN2 splice variant expression; HEK293 SMN2-luciferase splicing reporter, luminescence, 30-36 h; Potency, µM (highest dose often 46.1 µM), for inactives: at the highest dose activity change, positive = activation, actives largely listed as activators; 210,000 compounds, 2.8% hits; note: % of control where 0% means no effect; nearly all actives have a fitted effect of over 55% in size
#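 qHTS luciferase splicing reporter: luminescence rises when SMN2 exon 7 is included in transfected HEK293 cells. Compound exposure lasted 30-36 h at 37C, with 4.5 mM final sodium butyrate as control, followed by a ONE-Glo read.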
# ELG1 genotoxic: induces genotoxicity in HEK293T cells with luciferase-tagged ELG1 | HEK293T ELG1-luciferase reporter, luminescence, 16 h | Potency, µM (series often up to 46 µM), for inactives: at the top dose activity change, positive = activation, actives largely listed as activators | 330,000 compounds, 1.3% hits | AID 504466; note: % of control where 0% means no effect; nearly all actives have a fitted effect of over 60% in size
#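 HEK293T cells expressing luciferase-tagged ELG1 were exposed to compound or DMSO vehicle for 16 hr at 37 °C and 5% CO2. Luciferase activity was then measured with ONE-Glo after 30 min at room temperature.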
# NPC1 prom act: activates the NPC1 promoter; AID 485313; Potency, µM (highest dose often 9.22 µM), inactives show at the top dose activation, actives largely listed as activators; Huh7 NPC1 promoter luciferase reporter, 24 h; 320,000 compounds, 2.4% hits; note: % of control where 0% means no effect; nearly all actives have a fitted effect of over 60% in size
#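 In 1536-well qHTS, Huh7 cells harboring an NPC1 promoter–luciferase construct received compound for 24 h; activation was quantified by luminescence following luciferase reagent addition.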
# KinaseGlo FLuc: blocks Kinase-Glo luciferase, a counter-screen artifact; Kinase-Glo luciferase, ATP luminescence, 8 min; Potency, µM (doses to about 38.3 µM), for inactives: top-dose activity change, negative = inhibition, hits mostly inhibitors; 200,000 compounds, 0.28% hits; note: % is set by controls: 0 for no effect and ±100 for the full control effect; nearly all actives have a fitted effect of over 60% in size
#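 Compounds were added to a substrate mix at pH 7.2 (50 mM imidazole, 10 uM ATP, within the enzyme's linear range), followed by Kinase-Glo detection reagent; luminescence was measured after 8 minutes at ambient temperature.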
# Rab9 prom act: activators of Rab9 promoter | 320,000 compounds, 2.8% hits | Potency, µM (top dose mostly 9.22 µM), for inactives: top-dose activation, negative = inhibition, actives largely listed as activators | AID 485297 | Huh7 Rab9 promoter-luciferase reporter, luminescence, 24 h; note: % of control where 0% means no effect; nearly all actives have a fitted effect of over 60% in size
#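 Cell-based reporter: Huh7 stable for Rab9 promoter-driven luciferase, plated in reduced-serum medium with 10% FBS at 1500 cells/well, compound-treated 24 h at 37 °C, luminescence read after 10 min reagent.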
# FLuc counter: counter-screen for miR-21 project: firefly luciferase inhibitors or activators | purified FLuc, Km substrates, luminescence inhibition | Potency, µM (highest dose often 57.5 µM), without a hit: at the top dose activity change, negative = inhibition, hits mostly inhibitors | 360,000 compounds, 6.9% hits;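 note: plate controls were vehicle for no effect and reference inhibitor for full effect; nearly all actives have a fitted effect of over 55% in size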
# Target sequence (P08659 whole entry, looked up): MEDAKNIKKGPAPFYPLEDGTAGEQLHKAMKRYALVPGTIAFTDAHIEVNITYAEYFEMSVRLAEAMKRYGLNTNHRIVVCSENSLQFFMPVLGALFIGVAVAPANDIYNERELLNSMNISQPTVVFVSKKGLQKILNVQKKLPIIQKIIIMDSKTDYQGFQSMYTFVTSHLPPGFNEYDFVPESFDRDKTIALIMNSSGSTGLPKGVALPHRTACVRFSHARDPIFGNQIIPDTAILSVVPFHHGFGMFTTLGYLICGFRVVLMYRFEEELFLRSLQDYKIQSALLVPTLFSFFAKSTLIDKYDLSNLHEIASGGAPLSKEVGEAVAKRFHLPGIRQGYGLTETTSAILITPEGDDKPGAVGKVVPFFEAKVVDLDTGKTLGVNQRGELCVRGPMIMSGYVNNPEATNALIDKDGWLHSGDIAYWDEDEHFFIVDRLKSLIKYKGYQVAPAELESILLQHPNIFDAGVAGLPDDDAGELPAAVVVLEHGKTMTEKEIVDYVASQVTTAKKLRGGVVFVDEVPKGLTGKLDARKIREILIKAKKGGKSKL
#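 Purified P. pyralis luciferase (10nM final) with 10uM D-luciferin and 10uM ATP (Km levels) in 50mM Tris acetate pH 7.5, 10mM Mg acetate, 0.01% Tween-20, 0.05% BSA; qHTS 6-point titration, ~60 µM downward; luminescence read.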
# The depositor's hits bear a star; ? = inconclusive; / = no result shown; [ ] = remark or other dose. Most compounds without a hit are left out; they make up all but 7.5% or so of the library. Calls come from the whole dose curve; as a rule, active = well fitted curve in the direction sought with a large enough effect; inconclusive = small, poorly fitted or top-dose-only effect, or another doubt; inactive = no such curve, though single readings can be large; an effect the other way counts as inactive or inconclusive. Potency is the fitted concentration of half-maximal effect.
SMILES,SMN2 splice enh,ELG1 genotoxic,NPC1 prom act,KinaseGlo FLuc,Rab9 prom act,FLuc counter
Cc1ccc(O)c(N=Nc2ccc(S(=O)(=O)N3CCCC3)cc2)c1,/,9%,?,/,?,15µM*
CC(C)C(Nc1ncnc2c1oc1ccccc12)C(=O)O (stereo not drawn),/,5%,-2%,/,1%,-16%
O=C(Nc1ncn[nH]1)c1cccc(F)c1,/,2%,-2%,/,-2%,0%
CC1(C(=O)N2CC3(CC(c4cccc(NC(=O)COc5ccc(Cl)cc5)c4)=NO3)C[C@@H]2C(N)=O)CC1 (stereo partly drawn),/,-6%,3%,/,0%,21µM*
CCc1ccccc1NC(=O)Cn1nc(CC)n2c(cc3sccc32)c1=O,-2%,/,/,/,/,4%
COC(=O)[C@@]1(Cc2ccccc2)[C@H]2c3cc(C(=O)N4CCCC4)n(Cc4ccc(OC)c(OC)c4)c3C[C@H]2CN1C(=O)c1ccccc1,-25%,/,/,-3%,/,/
Cc1cc(/C=N/NC(=O)C(O)(c2ccccc2)c2ccccc2)c(C)n1-c1ccccc1,?,-3%,-4%,0%,-1%,?
Cc1ccc2c(=O)cc(C(=O)N(Cc3ccc(C(C)(C)C)cc3)C3CCS(=O)(=O)C3)oc2c1 (stereo not drawn),-9%,/,/,/,/,-3%
Cc1ccc(OCCOc2ccc(Cl)cc2Cl)c([N+](=O)[O-])n1,-14%[1.84 µM],?,?,0%,27%,17µM*
COc1ccc(OCc2cc(-c3ccc(Cl)cc3)no2)cc1,1%,3%,-1%,-2%,-5%,-14%
COCCN(C(=O)c1ccco1)c1nnc(-c2ccc(F)cc2)s1,?,10%,28%,-1%,?,?
O=C(c1cn(-c2ccccc2)nc1-c1cccs1)N1CCOCC1,-8%,1%,-1%,-1%,-4%,?
Cc1cc(=O)n2[nH]c(-c3ccccc3Cl)cc2n1,-14%,-1%,2%,0%,8%,24µM*
Cc1csc(NC(=O)/C=C/c2ccc3c(c2)OCO3)n1,13µM*,2.9µM*,-1%,-6%,?,0.95µM*
O=c1c2ccccc2n(Cc2ccccc2F)c(=O)n1-c1cccc(F)c1,6%,/,/,/,/,0%
CCCCc1nn2c(=O)cc(COC(=O)c3ccccc3NC(=O)c3cccs3)nc2s1,/,/,/,/,/,1%
O=C(CSc1ccc(-c2ccco2)nn1)Nc1ccc(F)cc1F,/,-13%,7%,/,1%,?
O=C(O)Cc1cn(-c2ccccc2)nc1-c1ccccc1,0%,0%,2%,4%,-6%,-23%
CCc1ccc(NC(=O)C2C3C=CC(C4CC34)C2C(=O)O)cc1 (stereo not drawn),?,8%,21%,0%,24%,2.1µM*
COc1ccccc1C(=O)NNC(=O)c1ccncc1,-10%,7%,10%,1%,13%,-16%
Cc1ccc(C(=O)Nc2ccccc2C(=O)Nc2ccccn2)cc1Cl,/,3%,2%,/,17%,5.4µM*
Cc1ccccc1OCc1ccc(C(=O)N2CC(C)OC(C)C2)o1 (stereo not drawn),/,-3%,5%,/,3%,0%
CCCN(CCC)CCNC(=O)C1CCN(c2nc3ccc(CC)cc3s2)CC1,24%,/,/,/,/,21µM*
Oc1ccccc1-c1cc(-c2ccccc2Cl)[nH]n1,3.5µM*,/,/,3%,/,0.67µM*
COCc1cc(C)nc2oc(C(=O)c3ccccc3)c(N)c12,10%,4%,-1%,-3%,3%,17µM*
SMILES,SMN2 splice enh,ELG1 genotoxic,NPC1 prom act,KinaseGlo FLuc,Rab9 prom act,FLuc counter
COc1ccc(CSc2nc3ccncc3n2Cc2nc(-c3ccc(OC)c(OC)c3)oc2C)cc1,?,/,/,/,/,4.8µM*
CC(C)c1nnc(NC(=O)CCC2CCCCC2)s1,/,12%,?,/,?,-18%
Cc1ccc(O)c(N=Nc2nccs2)c1,/,23µM*,-1%,/,-9%,9.5µM*
Cc1c(C(=O)Nc2ccc(F)c(F)c2)oc2ccc(S(=O)(=O)N(C)C3CCCCC3)cc12,/,/,/,/,/,-2%
COc1ccc(-c2nnc(CSc3ncnc4sc5c(c34)CCC5)o2)cc1OC,-4%,23µM*,-2%,-11%,-3%,11%
CCCOc1ccc(C2C(=O)N(C3CCC(C)CC3)CC(=O)N2Cc2cccc(OC)c2)cc1OC (stereo not drawn),/,/,/,/,/,-2%
CCC(CC)C(=O)Nc1ccc2nc(SCC(=O)N3CCOCC3)sc2c1,/,/,/,/,/,-10%
O=C(Nc1cccc(-c2cnc3ccccc3n2)c1)c1ccc(Cl)cc1,7%,8%,6%,0%,12%,-10%
Cc1nc2cc(NCc3ccccc3O)ccc2n1Cc1ccccc1,/,2%,8%,4%,15%,24µM*
C/C=C/C1=Cc2ccccc2C(CC(=O)OC)N1C(=O)OC (stereo not drawn),-10%[9.22 µM],/,/,-5%[7.66 µM],/,/
Oc1ccccc1-c1nnc(COc2ccc(Cl)cc2Cl)o1,?,13µM*,-1%,-3%,19%,?
Cc1ccc2nc3sc(C(=O)NCc4ccco4)c(N)c3cc2c1,4.5µM*,9.2µM*,?,-3%,2µM*,0.85µM*
CC(C)C(=O)Nc1nnc(NC(=S)Nc2ccccc2)s1,30%,?,?,-1%,4.5µM*,21µM*
CCCOC(=O)c1ccc(Nc2nc3ccccc3nc2-n2nc(C)cc2C)cc1,5%,/,/,/,/,1%
CNC(C)C#Cc1ccc2c(=O)c3c(OC)cccc3oc2c1 (stereo not drawn),/,?,?,/,?,24µM*
Cc1cc2nc(-c3cc(NC(=O)c4cc5ccccc5o4)ccc3Cl)oc2cc1C,8%,/,/,/,/,?
O=C(NC1=NCCS1)c1cccc(NC(=O)c2ccco2)c1,3%,0%,11%,-1%,2%,?
c1ccc2nc3c(nc2c1)OCC1CCCCN31 (stereo not drawn),/,?,4.5µM*,/,2.5µM*,3.8µM*
COc1ccc(NC(=O)/C=C/c2ccc3c(c2)OCO3)cc1,18µM*,?,?,-15%,3.2µM*,2.7µM*
COc1ccc2oc(=O)c(C(=O)N3CCN(C(=O)c4ccccc4)CC3)cc2c1,/,-2%,-1%,/,-4%,0%
